Source: PubChem BioAssay
Sampled rows, rich in hits. Any-hit rate of the full collection: about 9.5%.
NS1 function inh – influenza NS1 inhibition. Potency, µM (doses to about 46.1 µM), for the others: at the top dose activity, positive = more growth. 0.4% of 270,000 active; calls by dose curve; further: actives are rising curves; nearly all actives have a fitted effect of over 50% in size
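OD600 was taken as the measure of yeast growth restored by compound in an NS1-expressing S. cerevisiae strain. Cells had been washed out of glucose medium and diluted 1:100 into galactose -URA medium, pH 6.0.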
Pf growth 48h – P. falciparum growth inhibition at 48 hours (one generation). AID 504832. 5.9% of 310,000 active. P. falciparum luciferase growth in erythrocytes, 48 h. Potency, µM (doses to about 28.7 µM), for the others: at the highest dose activity change, negative = inhibition, hits mostly inhibitors; further: on the % scale 0 is the no-effect control and ±100 the full control effect
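Luminescence readout; reporter = integrated firefly luciferase in P. falciparum. RBC culture at 2% hematocrit, 0.1% parasitemia final, 37 C/5% CO2; decreased signal taken as growth inhibition.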
Pf growth 96h – inhibits malaria parasite growth, 96 h. P. falciparum luciferase reporter growth, 96 h. Potency, µM (titrated, usually from 28.7 µM), for the others: at the highest dose activity change, negative = inhibition, most hits filed as inhibitors. 6.9% of 320,000 active; further: on the % scale 0 is the no-effect control and ±100 the full control effect
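Parasite growth measured via integrated firefly luciferase reporter in P. falciparum. Infected erythrocytes at 2% hematocrit, 0.05% parasitemia final were treated 96 hours at 37 C under 5% CO2, and luminescence was read.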
RE007 growth inh – less growth of the S. pombe RE007 Vpr strain | S. pombe RE007 Vpr strain, BacTiter-Glo ATP luminescence, 24 h | Potency, µM (doses to about 92.2 µM), for inactives: top-dose activity change, negative = less growth, usual class: inhibitors | 0.21% of 360,000 active | AID 651644; active means well fitted falling curve with a large enough effect; inconclusive means small, poorly fitted or top-dose-only effect; inactive means no such curve, though single readings can be large or run the other way; further: on the % scale 0 is the no-effect control and ±100 the full control effect; nearly all actives have a fitted effect of over 50% in size
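Fission yeast RE007 carrying one integrated HIV-1 vpr copy, seeded at OD 0.01 in PMG+AL medium with 23 nL pinned compound. Grown 24 h at 30 degrees; viability read by BacTiter-Glo luminescence after 5 min.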
SARS PLpro yeast – blocks SARS-CoV papain-like protease in a yeast assay. Potency, µM (titrated, usually from 32.9 µM), for the others: at the top dose activity, positive = growth rescue, usual class: activators. 0.19% of 330,000 active. S. cerevisiae expressing SARS-CoV PLpro, growth rescue; calls by dose curve; further: 0% is about no effect; nearly all actives have a fitted effect of over 55% in size
An asterisk follows results filed as active; ! = repeats disagree; [ ] = dose if it differs, or a comment. Unless noted, the call rests on the fitted dose curve; in most records, active means well fitted inhibition curve with a large enough effect; inconclusive means small, poorly fitted or top-dose-only effect, or another doubt; inactive means no such curve, though single readings can be large or run the other way. Potency means the concentration at half of the fitted maximal effect.

`CCN1C(=O)[C@H]2[C@@H](c3ccc(-c4ccc(Cl)c(Cl)c4)c(OC)c3)N3CCCC[C@@]3(C(=O)OC)[C@H]2C1=O` gave RE007 growth inh 14% and SARS PLpro yeast -2%.
For COc1ccc(-c2cc(C(=O)N3CCCCCC3)c3ccccc3n2)cc1OC the results were RE007 growth inh 1%.
`CC(=O)Oc1cccc(C(=O)Nc2cccc(C(=O)Nc3ccccc3C(=O)O)c2)c1` gave NS1 function inh 6%, Pf growth 48h 8%, Pf growth 96h inconclusive, RE007 growth inh 2% and SARS PLpro yeast 1%.
Screening Cc1noc(C)c1S(=O)(=O)N1CCCC(C(=O)NCC2CCCO2)C1 (stereo unspecified) returned NS1 function inh -2%, Pf growth 48h -3%, Pf growth 96h 9.3µM*, RE007 growth inh -7% and SARS PLpro yeast 1%.
Oc1ccc(C[C@@H]2CNCCN2CCC23CC4CC(CC(C4)C2)C3)cc1 was read as Pf growth 48h 10µM*, Pf growth 96h 2.1µM*, RE007 growth inh 1% and SARS PLpro yeast 3%.
`CC(=O)c1ccc(S(=O)(=O)N2CCN(C(=O)c3ccc(COc4ccccc4)o3)CC2)cc1` gave Pf growth 48h inconclusive, Pf growth 96h inconclusive, RE007 growth inh 0% and SARS PLpro yeast -1%.
`Cc1cccc(N2C(=O)CSC23CCCCC3)c1` gave Pf growth 48h -21%, Pf growth 96h 1.5µM*, RE007 growth inh 4% and SARS PLpro yeast -13%.
For CC1(C)CC(NC(=O)c2cccc(S(=O)(=O)N(Cc3ccccc3)c3ccccc3)c2)CC(C)(C)N1 the results were Pf growth 48h 10µM*, Pf growth 96h 13µM*, RE007 growth inh 29% and SARS PLpro yeast -4%.
`CC(C)C[C@H](NC(=O)c1nc[nH]c1C(=O)NCC(=O)OC(C)(C)C)C(=O)OC(C)(C)C` gave NS1 function inh 1%, Pf growth 48h inconclusive, Pf growth 96h inconclusive, RE007 growth inh 3% and SARS PLpro yeast 0%.
COc1ccc(C(=O)CNc2cccc(F)c2)cc1 was read as NS1 function inh -8%, Pf growth 48h 46%, Pf growth 96h 4%, RE007 growth inh -6% and SARS PLpro yeast -5%.
Screening Cc1nc2cc(C(F)(F)F)ccc2n1C1CCN(CC(=O)N2CCCC2)CC1 returned NS1 function inh -2%, Pf growth 48h inconclusive, Pf growth 96h 40%, RE007 growth inh -13% and SARS PLpro yeast 1%.
O=[N+]([O-])c1cc([As](=O)(O)O)ccc1O was read as Pf growth 48h 2.6µM*, Pf growth 96h 1.7µM*, RE007 growth inh -2%[18.4 µM] and SARS PLpro yeast 1%.
Screening CCCCCCN(C(=O)CCCCCN1C(=O)NC(c2ccc(C3CCCCC3)cc2)C(C(=O)OCc2ccccc2)=C1C)C(C(=O)NCCCC)c1ccc(OCC(=O)OC)c(C(=O)OC)c1 (stereo unspecified) returned NS1 function inh -10%, Pf growth 48h 2.9µM*, Pf growth 96h 2.1µM* and SARS PLpro yeast -2%.
`Cn1cc(CN2CCC(CO)(CCCc3ccccc3)CC2)c(-c2ccccc2)n1` gave NS1 function inh inconclusive, Pf growth 48h -33%, Pf growth 96h -1%, RE007 growth inh -4% and SARS PLpro yeast 0%.
`Cc1ccc2nc(-c3ccc4c(c3)OCCO4)cn2c1` gave NS1 function inh -2%, Pf growth 48h -89%, Pf growth 96h 67%, RE007 growth inh inconclusive and SARS PLpro yeast -3%.
For CC(=O)Nc1cccc(-c2ccnc3c2CC(C(=O)Nc2ccc(Cl)cc2)O3)c1 (stereo unspecified) the results were RE007 growth inh -6%.
`COc1ccc(-n2nc(C(=O)NCC(=O)N3CC(C)CC(C)C3)c3ccccc3c2=O)c(OC)c1` (stereo unspecified) gave NS1 function inh 11%, Pf growth 48h 2.1µM*, Pf growth 96h 15%, RE007 growth inh -12% and SARS PLpro yeast 0%.
`CCOC(=O)c1c(NC(=S)NCc2ccccc2)sc2c1CCN(C(=O)OCC)C2` gave NS1 function inh 6%, Pf growth 48h 12µM*, Pf growth 96h 5.9µM*, RE007 growth inh 10% and SARS PLpro yeast 0%.
`CC(C)CCN(Cc1ccco1)S(=O)(=O)c1ccc(-c2ccc(=O)[nH]n2)s1` gave NS1 function inh -3%, Pf growth 48h -6%, Pf growth 96h 11%, RE007 growth inh 3% and SARS PLpro yeast -7%.
Screening CCNc1c(NS(=O)(=O)c2ccc(OC)cc2)c(=O)oc2ccccc12 returned NS1 function inh 7%, Pf growth 48h -33%, Pf growth 96h inconclusive, RE007 growth inh 12% and SARS PLpro yeast 0%.
For COc1ccc(-n2c(SCC(=O)N(C)c3ccccc3)nc3c([nH]c4ccccc43)c2=O)cc1OC the results were NS1 function inh 8%, Pf growth 48h 8.3µM*, Pf growth 96h 4.7µM*, RE007 growth inh -9% and SARS PLpro yeast -1%.
CC(C)(C)NC(=O)CCCCCCCC(=O)NC(C)(C)C was read as NS1 function inh 6%, Pf growth 48h 4%, Pf growth 96h -18%, RE007 growth inh 9% and SARS PLpro yeast 1%.
`CCOc1ccccc1/C=C(/NC(=O)c1ccccc1)C(=O)N1CCCCC1` gave NS1 function inh -3%, Pf growth 48h inconclusive, Pf growth 96h 98%, RE007 growth inh -11% and SARS PLpro yeast -1%.
`C=CCn1c(SCc2c(C)noc2C)nc2ccccc2c1=O` gave NS1 function inh -65%, Pf growth 96h 13µM*, RE007 growth inh 4% and SARS PLpro yeast -9%.
COc1ccccc1CNC(=O)c1ccc(C)s1 was read as NS1 function inh -1%, Pf growth 48h 60%, Pf growth 96h 6.6µM*, RE007 growth inh 0% and SARS PLpro yeast 1%.
`Clc1ccc(OCc2nc(-c3ccncc3)no2)cc1` gave NS1 function inh 6%, Pf growth 96h 10µM*, RE007 growth inh 13% and SARS PLpro yeast 3%.
Screening Cc1cccn2c(=O)c3cc(C(=O)NCCN4CCOCC4)c(=N)n(CCc4ccccc4)c3nc12 returned NS1 function inh 10%, Pf growth 48h 0.47µM*, Pf growth 96h -8%, RE007 growth inh -11% and SARS PLpro yeast -1%.
CCOC(=O)N1CCN(S(=O)(=O)c2ccc(C(=O)Nc3sc4c(c3C(=O)OC)CCN(C)C4)cc2)CC1 was read as NS1 function inh 13%, Pf growth 48h -20%, Pf growth 96h inconclusive, RE007 growth inh -13% and SARS PLpro yeast -3%.
For COc1cccc(OC)c1C(=O)NCC12CC3CC(C1)CC(CNC(=O)c1c(OC)cccc1OC)(C3)C2 the results were NS1 function inh 9%, Pf growth 48h 34%, Pf growth 96h 3.3µM*, RE007 growth inh -4% and SARS PLpro yeast 1%.
Cc1c(/C(O)=C2\C(=O)C(=O)N(CCN(C)C)C2c2cccnc2)cnn1-c1ccccc1 (stereo unspecified) was read as NS1 function inh 4%, Pf growth 48h 65%, Pf growth 96h inconclusive, RE007 growth inh 5% and SARS PLpro yeast 5%.
